Assay results published in PubChem BioAssay (EPA / NIEHS).
Calls of active or inactive are those of the source. How the source made its calls: active means hit-call score of the fitted dose curve at least 0.9, where 1 is the maximum; inactive means score below 0.9.

test: ATG_M_32_CIS: Attagene CIS-FACTORIAL HepG2 Assay for M32 Transcription Factor (Internal Marker) (AID 2282949); details: HepG2 Attagene cis-factorial M32 reporter, mRNA; actives raise or lower the signal;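 further: background control marker of the multiplexed CIS panel rather than a real target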
Experimental: ATG_CIS is a cell-based, multiplexed-readout assay that uses HepG2, a human liver cell line, with measurements taken at 24 hours after chemical dosing in a 24-well plate.ATG_M_32_CIS is one of 52 assay component(s) measured or calculated from the ATG_CIS assay. It is designed to make measurements of mRNA induction, a form of inducible reporter, as detected with fluorescence intensity signals by Reverse transcription polymerase chain reaction (RT-PCR) and Capillary electrophoresis technology.Data from the assay component ATG_M_32_CIS was analyzed into 1 assay endpoint. This assay endpoint, ATG_M_32_CIS, was analyzed with bidirectional fitting relative to DMSO as the negative control and baseline of activity. Using a type of inducible reporter, measures of mRNA for gain or loss-of-signal activity can be used to understand the background control at the transcription factor-level as they relate to the gene . Furthermore, this assay endpoint can be referred to as a secondary readout, because this assay has produced multiple assay endpoints where this one serves a background control function. To generalize the intended target to other relatable targets, this assay endpoint is annotated to the background measurement intended target family, where the subfamily is internal marker.
Human liver HepG2 cells are transiently transfected with multiple reporter transcription units (MRTUs) in 6-well plates using FuGene 6 reagent (Roche; 3 ml FuGene/1 mg DNA). The MRTU constructs are regulated by a cis-regulating element (promoter). […] A major difference between the CIS and TRANS system is that in CIS activities of endogenous TFs are measured, whereas the TRANS assay evaluates changes in activities of exogenous, chimeric NR-Gal4 proteins. […] At the end of 24 hour incubation, total RNA was isolated using TriZol reagent (Invitrogen). The isolated RNA is then reverse-transcribed using oligo(dT) primer and Mo-MLV reverse transcriptase (Invitrogen) with DNAse I (Ambion) treatment for 30 min. The one-tenth of the produced cDNA was amplified by PCR using Taq DNA polymerase (Invitrogen) and two reporter sequence-specific primers. The PCR products were fluorescently labeled by primer extension with 6-arboxyfluorescein (6-FAM) 5'-labeled reporter sequence-specific primer (2 min at 95 C, 20 s at 68 C and 10 min at 72 C) and these products were digested with 5U of HpaI (New England Biolabs) for 2h at 37 C. The fragments were purified using Qiaquick PCR columns (Qiagen), analyzed on an ABI 3130xL genetic analyzer (Applied Biosystems) with peak positions identified by using a set of X-rhodamine (ROX)-labeled MapMarker1000 molecular weight standards (BioVentures). The raw capillary electrophoresis data was processed using Attagraph software (Attagene).

SMILES	outcome	AC50
CCCCCCCCCCCCS	inactive	
CC/C=C\C#N	inactive	
C=CCOC(=O)/C=C\C(=O)OCC=C	inactive	
CC(=O)CCc1ccc(O)cc1	inactive	
OCCCO	inactive	
O=C(O)c1ccccc1O	inactive	
C=C(C)C(N)=O	inactive	
O=C(O)c1cc2ccccc2cc1O	inactive	
CCCCOCCOC(=O)c1ccccc1C(=O)OCCOCCCC	inactive	
CC1=CC(O)CC(C)(C)C1 (stereo not given)	inactive	
[Cu+]	inactive	
N=C1N=C(N)c2ccccc21	inactive	
O=C(O)C1=NN(c2ccc(S(=O)(=O)O)cc2)C(=O)C1	inactive	
CCCCCCCCOS(=O)(=O)O	inactive	
CC(C)COC(=O)c1ccccc1O	inactive	
CC(C)N1C(=O)c2ccccc2C1=O	inactive	
CCCCCc1cccc(=O)o1	inactive	
CCOc1ccc(NC(C)=O)cc1	inactive	
CC(=N[Si](C)(C)C)O[Si](C)(C)C	inactive	
Cc1cccc(C)c1	inactive	

SMILES	outcome	AC50
O=S(=O)(O)CCCN1CCOCC1	inactive	
CC(C)(O)CCc1ccccc1	inactive	
C=CC(=O)OCC(CO)(COC(=O)C=C)COC(=O)C=C		122 µM (active)
CC1=CC[C@@H](C(C)(C)O)CC1	inactive	
CC1(C)CC(N)CC(C)(CN)C1 (stereo not given)	inactive	
CC1=CCC(C(C)C)=CC1		69.4 µM (active)
CC(C)(CO)CO	inactive	
CC(=O)Nc1cc(S(=O)(=O)O)cc2cc(S(=O)(=O)O)c(N=Nc3ccccc3)c(O)c12	inactive	
COc1ccccc1NC(=O)CC(C)=O	inactive	
CCC(C)COC(=O)CC(C)C (stereo not given)	inactive	
CCOC(=O)COC(=O)c1ccccc1C(=O)OCC	inactive	
CCCC1CCC(=O)CC1	inactive	
c1ccc2c(c1)-c1ccc3ccc4cccc5cc-2c1c3c45	inactive	
C=CC(C)CCCC(C)(C)O (stereo not given)	inactive	
CC(=O)N(C)C	inactive	
FC(F)(F)c1ccc(Cl)c(Cl)c1	inactive	
Cc1cc(N)n(-c2ccccc2)n1	inactive	
CCCc1ccc(O)cc1	inactive	
O=C(c1ccc(OCCN2CCCCC2)cc1)c1c(-c2ccc(O)cc2)sc2cc(O)ccc12	inactive	
Nc1cc([N+](=O)[O-])ccc1C(=O)O	inactive	
